About 83,000 compounds went through this panel and 20% of them were active in at least one assay; those are over-represented in the sample as a whole.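 96-well plates, one dose, 48 hours. Percent growth reported; active if below 10.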 Values without a mark were called inactive. Calls of active or inactive are those of the source.
Columns and labels:
Test in all cases: NCI-60 one-dose screen, 48 h (100 = growth as untreated, 0 = no growth, -100 = all killed)
Conditions in all cases: 10 µM unless noted
[1] = test system: HCT-15 colon
[2] = test system: HT29 colon
[3] = test system: SNB-75 CNS
[4] = test system: SNB-19 CNS
[5] = test system: U251 CNS
[6] = test system: PC-3 prostate
[7] = test system: SK-MEL-5 melanoma
[8] = test system: UACC-62 melanoma
[9] = test system: LOX IMVI melanoma
[10] = test system: SK-MEL-28 melanoma

In the case of `COc1cc2nc(Cl)nc(NCCO)c2cc1OC`, the growth [1] is reported as 99%, the growth [2] is reported as 110% and the growth [3] is reported as 86.1%. The growth [4] was 104%, the growth [5] was 96.5% and the growth [6] was 93.4%. It also gave a growth [7] of 102%, a growth [8] of 108% and a growth [9] of 97.7%. It also gave a growth [10] of 112%.

In the case of `COc1ccc(C2NC3=C(CCCC3)C(C#N)(C#N)C2(C#N)C#N)cc1` (stereo unspecified), the growth [1] is reported as 65.9%, the growth [2] is reported as 79.9% and the growth [3] is reported as 88.6%. The growth [4] was 88.5%, the growth [5] was 107% and the growth [6] was 104%. For the same molecule, the growth [7] was 101%, the growth [8] was 75.4% and the growth [9] was 91.8%. It also gave a growth [10] of 106%.

With `COc1cc(/C=C2\CCCC3=C2N=C2SC(C)=NN2C3c2cc(OC)c(OC)c(OC)c2)cc(OC)c1OC` (stereo unspecified) the growth [1] was -20.6% (active), the growth [2] was 13.9% and the growth [3] was -7.84% (active). The growth [4] was 32.3%, the growth [5] was 20.9% and the growth [6] was 57.7%. The growth [7] was 45.2% and the growth [9] was -67.6% (active).

In the case of `COC1=CC(c2ccc[nH]2)=N/C1=C\c1[nH]c(C)c(C(=O)CCCCC(=O)NCc2ccccc2)c1C`, the growth [1] is reported as -19.5% (active), the growth [2] is reported as -49% (active) and the growth [3] is reported as 21.7%. For the same molecule, the growth [4] was 77.1%, the growth [5] was 10.6% and the growth [6] was -13.9% (active). The growth [7] was 43.9%, the growth [9] was -56.3% (active) and the growth [10] was 140%.

Work on `O=S(=O)(NCCCNc1nccc(-c2c(-c3ccc(F)c(O)c3)nc3sccn23)n1)c1ccc(Cl)cc1` yielded a growth [1] of 82.7%, a growth [2] of 70.1% and a growth [3] of 122%. It also gave a growth [4] of 115%, a growth [5] of 84.5% and a growth [6] of 58.7%. The growth [7] was 47.2%, the growth [8] was 6.74% (active) and the growth [9] was 45.5%. For the same molecule, the growth [10] was 23.3%.

Work on `O=C(Cc1n[nH]c(=O)c2ccccc12)OCc1c(Cl)cccc1Cl` yielded a growth [1] of 43.6%, a growth [2] of 51.4% and a growth [3] of 90%. For the same molecule, the growth [4] was 105%, the growth [5] was 54% and the growth [6] was 80.5%. The growth [7] was 56.9%, the growth [8] was 70.4% and the growth [9] was 47.1%. It also gave a growth [10] of 112%.

Work on `O=C1CCCCC=C1C[N+](=O)[O-]` yielded a growth [1] of 75.2%, a growth [2] of 83.3% and a growth [3] of 105%. It also gave a growth [4] of 97.5%, a growth [5] of 88.4% and a growth [6] of 85.5%. The growth [7] was 71.9%, the growth [8] was 91.8% and the growth [9] was 81.1%. It also gave a growth [10] of 89.2%.

`COc1cc(/C=C2\C=C(c3ccc(F)cc3)N(Cc3ccccc3)C2=O)cc(OC)c1OC` was tested, and the growth [1] was 53.6%, the growth [2] was 78.9% and the growth [3] was 70.8%. The growth [4] was 79%, the growth [5] was 48.8% and the growth [6] was 32.7%. The growth [7] was 36.1%, the growth [8] was 71.6% and the growth [9] was 65.3%. It also gave a growth [10] of 94.2%.

With `Nc1nc(-c2ccccc2)cs1` the growth [1] was 106%, the growth [2] was 100% and the growth [3] was 84.3%. For the same molecule, the growth [4] was 105%, the growth [5] was 98.9% and the growth [6] was 98.1%. The growth [7] was 102%, the growth [9] was 97.9% and the growth [10] was 109%.

`O=S(=O)(NCCCNc1nccc(-c2c(-c3ccccc3)nc3sccn23)n1)c1ccc(F)cc1` gave a growth [1] of 19.4%, a growth [2] of 29% and a growth [3] of 44%. The growth [4] was 75.1%, the growth [5] was 46.4% and the growth [6] was 60.6%. It also gave a growth [7] of 14.3%, a growth [8] of 23.1% and a growth [9] of 23.7%. The growth [10] was 56.3%.

For `COc1cc(/C=C\c2cc(OC)c(OC)c(OC)c2)cc(N/C=C\C(=O)c2c[nH]c3ccccc23)c1OC`, the growth [1] was -39% (active), the growth [2] was -77.7% (active) and the growth [3] was 34%. The growth [4] was 54.1%, the growth [5] was 58.7% and the growth [6] was 37.3%. For the same molecule, the growth [7] was 54.2%, the growth [8] was 3.34% (active) and the growth [9] was -73.3% (active). The growth [10] was -90% (active).

`COc1ccc(-c2nc(-c3ccccc3)c(-c3ccccc3)n2C2CC2)cc1OC1CCCCC1` gave a growth [1] of 41.7%, a growth [2] of 49.2% and a growth [3] of 56.3%. The growth [4] was 83.7%, the growth [5] was 43.9% and the growth [6] was 43.4%. The growth [7] was 36%, the growth [9] was 45.6% and the growth [10] was 77.7%.

`CCCCC(N)(C(=O)O)C1CCCC1` (stereo unspecified) showed a growth [1] of 96.2%, a growth [2] of 100% and a growth [3] of 93.5%. It also gave a growth [4] of 99.9%, a growth [5] of 91% and a growth [6] of 92.2%. For the same molecule, the growth [7] was 105%, the growth [9] was 99.4% and the growth [10] was 94.8%.

With `Cc1ccc(Cn2c(-c3nonc3N)nc3ccccc32)cc1` the growth [1] was 50.5%, the growth [2] was 46.3% and the growth [3] was 57.4%. For the same molecule, the growth [4] was 91%, the growth [5] was 77.5% and the growth [6] was 72.2%. It also gave a growth [7] of 76.2%, a growth [8] of 77.7% and a growth [9] of 71.7%. It also gave a growth [10] of 90%.

`COc1ccc(-c2nnc(COc3ccc(NC(=O)Nc4ccc(Cl)c(C(F)(F)F)c4)cc3F)o2)cc1` was tested, and the growth [1] was 8.08% (active), the growth [2] was 9.28% (active) and the growth [3] was 15.6%. For the same molecule, the growth [4] was 21.7%, the growth [5] was -26.6% (active) and the growth [6] was -8.78% (active). The growth [7] was 12.3%, the growth [8] was 19.2% and the growth [9] was 1.05% (active). For the same molecule, the growth [10] was 1.13% (active).

With `Cc1ccc(Oc2nc3ccccc3cc2-c2nnc(Cn3c(COc4ccccc4)nc4ccccc43)o2)cc1` the growth [1] was 17.5%, the growth [2] was 4.53% (active) and the growth [3] was 54.9%. For the same molecule, the growth [4] was 52.4%, the growth [5] was 43% and the growth [6] was 46.2%. For the same molecule, the growth [7] was 80.5%, the growth [8] was 50.8% and the growth [9] was 19.6%. It also gave a growth [10] of 90.9%.

`Cc1ccc2c(c1)C(C)Cc1c(N(C)C)ncnc1N2C` (stereo unspecified) was tested, and the growth [1] was 20.6%, the growth [2] was 4.7% (active) and the growth [3] was 14%. The growth [4] was 43.8%, the growth [5] was 21.3% and the growth [6] was 32.8%. The growth [7] was 15%, the growth [9] was 37.7% and the growth [10] was 56.6%.

Molecule `CCCCNC(=O)NS(=O)(=O)c1ccc(N2N=C(c3ccc(C)cc3C)CC2c2ccc(OC)cc2)cc1` (stereo unspecified) has a growth [1] of 47%, a growth [2] of 88% and a growth [3] of 85.4%. For the same molecule, the growth [4] was 81.2%, the growth [5] was 44.9% and the growth [6] was 50.1%. It also gave a growth [7] of 55.6%, a growth [8] of 60% and a growth [9] of 56.2%. For the same molecule, the growth [10] was 44.8%.

Work on `COc1cc(NC(=O)c2cc3ccccc3nc2Nc2ccc(F)cc2)cc(OC)c1OC` yielded a growth [1] of 31.8%, a growth [2] of 69.3% and a growth [3] of 60.7%. For the same molecule, the growth [4] was 61.1%, the growth [5] was 35.3% and the growth [6] was 13.2%. The growth [7] was -13.8% (active), the growth [8] was 37.5% and the growth [9] was 32.6%. It also gave a growth [10] of 54.2%.

With `Cc1cnc(NC(=O)C(Cc2ccccc2)NC(=O)c2ccccc2)s1` (stereo unspecified) the growth [1] was 79.9%, the growth [2] was 55% and the growth [3] was 83.6%. It also gave a growth [4] of 93.3%, a growth [5] of 92.2% and a growth [6] of 70.7%. For the same molecule, the growth [7] was 25.5%, the growth [9] was 55.9% and the growth [10] was 88.9%.

With `CC/C=C\C/C=C\C[C@H]1C/C=C2/C(=O)C=C[C@H]2C/C=C\CCC(=O)O1` the growth [1] was -14.6% (active), the growth [2] was -16.5% (active) and the growth [3] was 62%. For the same molecule, the growth [4] was 40.6%, the growth [5] was 2.71% (active) and the growth [6] was -18.9% (active). For the same molecule, the growth [7] was -58.4% (active), the growth [8] was -43.6% (active) and the growth [9] was -68.4% (active). The growth [10] was -1.61% (active).

With `COC(=O)c1cc(-c2cccs2)c(C#N)c(N)c1C#N` the growth [1] was 101%, the growth [2] was 106% and the growth [3] was 83.4%. The growth [4] was 97.1%, the growth [5] was 95.5% and the growth [6] was 95.5%. The growth [7] was 102%, the growth [9] was 99% and the growth [10] was 114%.

Molecule `Nc1cccc2c1CN(C1CCC(=O)NC1=O)C2=O` (stereo unspecified) has a growth [1] of 105%, a growth [2] of 101% and a growth [3] of 88.4%. For the same molecule, the growth [4] was 88.9%, the growth [5] was 97% and the growth [6] was 91%. The growth [7] was 103%, the growth [8] was 114% and the growth [9] was 99.8%. For the same molecule, the growth [10] was 111%.

In the case of `CCOC(=O)c1cc(/C(=N\O)c2cc(OC)c(OC)c(OC)c2)n2cc(C)cc(C)c12`, the growth [1] is reported as 17.9%, the growth [2] is reported as 6.89% (active) and the growth [3] is reported as 25.1%. The growth [4] was 40.5%, the growth [5] was 12.6% and the growth [6] was 41%. For the same molecule, the growth [7] was 12.1%, the growth [9] was 31.8% and the growth [10] was 56.1%.

With `COc1ccc(NC(=O)c2cc3ccccc3nc2Nc2cc(OC)c(OC)c(OC)c2)cc1` the growth [1] was 36.3%, the growth [2] was 64.3% and the growth [3] was 69.4%. For the same molecule, the growth [4] was 78.9%, the growth [5] was 54.2% and the growth [6] was 57.6%. The growth [7] was 44.3%, the growth [9] was 52.8% and the growth [10] was 73.2%.

Work on `CCC(=O)Nc1ccccc1C#C/C=C\C#Cc1ccccc1SC` yielded a growth [1] of 43.9%, a growth [2] of 29.6% and a growth [3] of 60.6%. The growth [4] was 79.3%, the growth [5] was 48.9% and the growth [6] was 51.9%. For the same molecule, the growth [7] was 23.8%, the growth [9] was 57.9% and the growth [10] was 81.2%.

For `N#Cc1ccc(NC(=O)c2ccc3cccnc3c2O)cc1`, the growth [1] was 31.4%, the growth [2] was 30.7% and the growth [3] was 43.8%. The growth [4] was 23.6%, the growth [6] was 45.9% and the growth [7] was 14.4%. For the same molecule, the growth [8] was 9.43% (active), the growth [9] was 21.9% and the growth [10] was 34.5%.

`CCSc1nnc(Nc2ccc(C(C)C)cc2)s1` was tested, and the growth [1] was 48%, the growth [2] was 28.9% and the growth [3] was 102%. For the same molecule, the growth [4] was 98.4%, the growth [6] was 109% and the growth [7] was 78.9%. The growth [8] was 78.1%, the growth [9] was 82.5% and the growth [10] was 110%.

— PubChem BioAssay (NCI)
